Laboratory results published in PubChem BioAssay (NCATS).
Records with an inconclusive call do not appear. Activity calls are given as the source filed them. Calls follow the shape of the dose curve; as a rule, active = well fitted inhibition curve with a large enough effect; inconclusive = small, poorly fitted or top-dose-only effect; inactive = flat fitted curve, though single readings scatter.

Key:
Test in all cases: qHTS profiling for inhibitors of Plasmodium falciparum proliferation (AID 504749); also: nearly all actives have a fitted effect of over 60% in size
Conditions in all cases: P. falciparum in erythrocytes, SYBR Green DNA, 72 h; series mostly up to 28.7 µM
[1] = test system: DIV14
Outline: (§1)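 P. falciparum-infected erythrocytes (0.3% parasitemia, 2.5% hematocrit final) were exposed to compounds for 72 h at 37 C in 5% CO2, then lysed with SYBR Green buffer overnight at room temperature; parasite DNA fluorescence was normalized to artemisinin and DMSO controls.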

[2] = test system: DIV17
Outline: as §1

[3] = test system: Dd2
Outline: as §1

[4] = test system: ECU
Outline: as §1

[5] = test system: GB4
Outline: as §1

[6] = test system: HB3
Outline: as §1

[7] = test system: ICS
Outline: as §1

[8] = test system: DIV30
Outline: as §1

[9] = test system: FAB9
Outline: as §1

[10] = test system: JCK
Outline: as §1

Measured: Potency
Potency is read from the fitted curve at half-maximal effect.

c1ccc(C2CN3CCSC3=N2)cc1 (stereo unspecified)
active: [1] 2.69 µM | [2] 3.01 µM | [3] 3.98 µM | [4] 8.91 µM | [5] 8.49 µM | [6] 3.16 µM | [7] 1.26 µM

CCCCCCCCCCCCCCCCCCOC[C@H](COP(=O)([O-])OCC[N+](C)(C)C)OC
inactive: all assays above

CCCCCCCCCCCCCCC[C@H](O)[C@H](N)CO
not listed: [3] | [7]
inactive: all other assays above

CC(C)NC[C@H](O)COc1ccc(CC(N)=O)cc1
inactive: all assays above

CC(O)C(O)[C@H]1CNc2nc(N)[nH]c(=O)c2N1 (stereo partly specified)
inactive: all assays above

CN1C2CCC1CC(OC(c1ccccc1)c1ccccc1)C2 (stereo unspecified)
inactive: [9] | [6] | [10]
active: [1] 4.78 µM | [2] 3.01 µM | [7] 0.178 µM
